{"source": "PubChem BioAssay (NCI)", "note": "Compounds without any hit were thinned out: in the full panel of roughly 83,000, 20% have a hit.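 Results are percent growth after 48 hours of single-concentration exposure. 100 means growth as in untreated cells, lower positive values show inhibition; negative values down to -100 show cell death.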 Values without a mark were called inactive. Activity calls are given as the source filed them."}
{"system": "KM12 colon", "assay": "NCI-60 one-dose screen, 48 h (100 = growth as untreated, 0 = no growth, -100 = all killed)", "conditions": "10 µM", "method": "Growth inhibition of the KM12 human tumor cell line is measured as a screen for anti-cancer activity. Cells are grown in 96 well plates and exposed to the test compound for 48 hours. Compounds are tested at a single concentration, which is 10^-5 M for most compounds. The reported endpoint is percent growth (GI% or GIPRCNT), where numbers from 0 - 100% represent growth inhibition, and numbers from -100% - 0 represent cell death. For example, a value of 40 represents 60% growth inhibition. A value of 0 means no net growth occurred over the course of the experiment. A value of -40 indicates 40% of cells at the beginning of the experiment died by the end of the experiment. A value of -100 means all cells are dead at the end of the experiment.\nNCI-60 Human Tumor Cell Lines Screen was performed using the standard one-dose NCI protocol, which is described in more detail at https://dtp.cancer.gov/discovery_development/nci-60/default.htm.\nCompounds with GIPRCNT values below 10 were considered active. Activity score was based on GIPRCNT using the following formula: […]\nScore is 0 for GIPRCNT values of 100 or above, 50 for GIPRCNT values of 0, and 100 for GIPRCNT values of -100."}
{"smiles": "CNC(=O)c1cc(Oc2ccc(NC(=O)Nc3ccc(Cl)c(OC(C)C)c3)c(F)c2)ccn1", "growth": "24.4%"}
{"smiles": "COc1ccc(-c2ccc(-c3ccc(C(=N)N)c(F)c3)s2)cc1", "growth": "-94.9% (active)"}
{"smiles": "Cc1cc(C)c(C(=O)OC(C)CNC2CCCCC2)c(C)c1", "note": "(stereo not given)", "growth": "98.2%"}
{"smiles": "O=S(=O)(O)C1(O)CCCCC1", "growth": "82.9%"}
{"smiles": "COc1ccc2oc(=O)cc(C3c4ccc([nH]4)C(c4cc(=O)oc5ccc(OC)cc45)c4ccc([nH]4)C(c4cc(=O)oc5ccc(OC)cc45)c4ccc([nH]4)C(c4cc(=O)oc5ccc(OC)cc45)c4ccc3[nH]4)c2c1", "note": "(stereo not given)", "growth": "1.11% (active)"}
{"smiles": "CC1=CSC2=NC(c3ccc(Cl)c(Cl)c3)=CC(c3ccc(Cl)cc3)N12", "note": "(stereo not given)", "growth": "56.8%"}
{"smiles": "O=C(CCc1ccccc1)N1CCN(C(=O)CCc2ccccc2)CC1", "growth": "111%"}
{"smiles": "COc1ccc(COC(=O)CC(C)C)cc1", "growth": "98%"}
{"smiles": "CCOC(=O)c1c(Cl)c2c(n1Cc1cccc(OC)c1)-c1oncc1CC2", "growth": "25.9%"}
{"smiles": "C=CCNCCCN1C(=O)c2ccc3c4c(ccc(c24)C1=O)C(=O)N(CCCNCC=C)C3=O", "growth": "-69.3% (active)"}
{"smiles": "CC(C)C[C@H](NC(=O)Cn1ccc(Nc2ccccc2)cc1=O)B(O)O", "growth": "36.1%"}
{"smiles": "O=C(NCCCl)c1cc(Cl)cc(Cl)c1", "growth": "107%"}
{"smiles": "CN(C)CCCN1c2ccccc2Sc2ccc(C(F)(F)F)cc21", "growth": "0.137% (active)"}
{"smiles": "O=NN(CCCl)C(=O)Nc1ccc(NC(=O)N(CCCl)N=O)cc1", "growth": "103%"}
{"smiles": "COC(=O)c1cnc2c(c1)Oc1ccc(Cl)cc1-c1cc(C)nn1-2", "growth": "85.8%"}
{"smiles": "CCOCC[P+](c1ccccc1)(c1ccccc1)c1ccccc1", "growth": "25.8%"}
{"smiles": "CC(C)c1ncc(CO)n1Cc1c(Cl)cccc1Cl", "growth": "101%"}
{"smiles": "O=S(=O)(NC1c2ccccc2Oc2ccccc21)c1cc(Cl)ccc1Cl", "growth": "102%"}
{"smiles": "O=C(CSc1nnc(-c2ccc(Cl)cc2)o1)c1ccccc1", "growth": "96.3%"}
{"smiles": "Cc1nnc2c3nnc(-c4ccc(Cl)cc4)n3c3ccccc3n12", "growth": "103%"}
{"smiles": "O=C1/C(=C/c2ccc(O)cc2)Cc2ccc(Cl)cc21", "growth": "87.6%"}
{"smiles": "COc1ccc(-c2nc3sc(-c4ccccc4)c(-c4ccccc4)n3c2/C=C/c2ccc(F)cc2)cc1", "growth": "90.7%"}
{"smiles": "NS(=O)(=O)c1ccc(N2N=C(c3ccc(-c4ccccc4)cc3)CC2c2ccc(Cl)cc2)cc1", "note": "(stereo not given)", "growth": "68.6%"}
{"smiles": "O=C(CCl)N1c2ccccc2Sc2ccc3ccccc3c21", "growth": "-77.5% (active)"}
{"smiles": "N#Cc1ccc(-n2cnc(NC(=O)[C@H]3CCN(C#N)C3)c2)cc1", "growth": "8.31% (active)"}
{"smiles": "Cc1nc2scc(-c3ccc(Cl)cc3)n2c(=O)c1CCN1CCOCC1", "growth": "107%"}
{"smiles": "O=C(Nc1ccc(OCc2nnc(-c3ccccc3)o2)c(F)c1)Nc1ccc(Cl)c(Cl)c1", "growth": "34.1%"}
{"smiles": "COc1cc(-c2nc3ccccc3[nH]2)ccc1OCC(=O)N=Nc1c(O)[nH]c2ccccc12", "growth": "27%"}
{"smiles": "CNC(=S)Sc1ccc([N+](=O)[O-])cc1[N+](=O)[O-]", "growth": "13.4%"}
{"smiles": "N#C/C(=C/c1cc([N+](=O)[O-])ccc1Cl)C(N)=O", "growth": "91.5%"}
{"smiles": "O=C(c1ccccc1)C(Sc1ccccc1)c1ccccc1", "note": "(stereo not given)", "growth": "99.5%"}
{"smiles": "COc1cc(Cn2c(-c3ccccc3)c(Cl)c3c2-c2oncc2CC3)cc(OC)c1", "growth": "41.7%"}
{"smiles": "Cc1ccc([P+](Cc2ccccc2)(c2ccccc2)c2ccccc2)cc1", "growth": "8.34% (active)"}
{"smiles": "CCCCCCCCCCCC(c1ccccc1)N(C)C", "note": "(stereo not given)", "growth": "104%"}
{"smiles": "CCN(CC)c1ccc(/C=C/C2=[N+](C)c3ccccc3C2(C)C)c(C)c1", "growth": "-34.7% (active)"}
{"smiles": "COc1cc(-c2nc3ccc(C)cc3[nH]2)ccc1OCc1nnc(-c2ccc(CC(C)C)cc2)o1", "growth": "97.5%"}
{"smiles": "C#CCNCCCN1C(=O)c2ccc3c4c(ccc(c24)C1=O)C(=O)N(CCCNCC#C)C3=O", "growth": "-80.4% (active)"}
{"smiles": "CCCCCCCCCCN=C(c1ccc(N(C)C)cc1)c1ccc(N(C)C)cc1", "growth": "27.8%"}
{"smiles": "COc1cccc(-c2nnc(COc3ccc(-c4nc5ccccc5[nH]4)cc3OC)o2)c1", "growth": "98%"}
{"smiles": "O=C1NN(c2ccccc2)C(c2cccnc2)=N/C1=C\\c1cccnc1", "growth": "95%"}
